Cycloheximide cs: Cycloheximide Counterscreen for Small Molecule Inhibitors of Shiga Toxin | cell reporter, cycloheximide protein synthesis inhibition counterscreen | max response, % | 300,000 tested, 12% active | AID 2314, 2010; in the data active means max response mostly above about 13%, no sharp cut-off; inactive means mostly below about 14%; further: read at 38.3 µM for the half of the compounds with a filed dose; 0% is about no effect
Shiga toxin inh: A qHTS for Small Molecule Inhibitors of Shiga Toxin; Vero cells, Shiga toxin protein synthesis inhibition reporter; inhibition, % at 38.7 µM; 290,000 tested, 9.2% active; AID 2315, 2010; in the data active means inhibition mostly above about 28%, no sharp cut-off; inactive means mostly below about 43%; further: 0% is about no effect
Pf growth 96h: Primary qHTS for delayed death inhibitors of the malarial parasite plastid, 96 hour incubation | AID 504834, 2011 | P. falciparum luciferase reporter growth, 96 h | 320,000 tested, 6.9% active | Potency, µM (titrated, usually from 28.7 µM), for the others: at the top dose activity change, negative = inhibition, actives largely listed as inhibitors; further: potency means the concentration at half of the fitted maximal effect; on the % scale 0 is the no-effect control and ±100 the full control effect
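Luminescence readout: decreased luciferase signal marks inhibited growth of reporter-expressing P. falciparum in infected red cells (2% hematocrit, 0.05% parasitemia final), exposed to compound two generations (96 h, 37 C, 5% CO2).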
Pf growth 48h: Primary qHTS for delayed death inhibitors of the malarial parasite plastid, 48 hour incubation | Potency, µM (series often up to 28.7 µM), without a hit: at the highest dose activity change, negative = inhibition, most hits filed as inhibitors | P. falciparum luciferase growth in erythrocytes, 48 h | AID 504832, 2011 | 310,000 tested, 5.9% active; further: potency means the concentration at half of the fitted maximal effect; on the % scale 0 is the no-effect control and ±100 the full control effect
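Luminescence readout; reporter = integrated firefly luciferase in P. falciparum. RBC culture at 2% hematocrit, 0.1% parasitemia final, 37 C/5% CO2; decreased signal taken as growth inhibition.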
Numbers without * were called inactive; ? = inconclusive; nt = no result given; + = active, no number; [ ] = another dose, or the depositor's remark. The list is not random: actives were taken first. Their share in the collection is about 21%. Unless noted, the call rests on the fitted dose curve; in most records, active means well fitted inhibition curve with a large enough effect; inconclusive means small, poorly fitted or top-dose-only effect, or another doubt; inactive means no such curve, though single readings can be large or run the other way.

SMILES | Cycloheximide cs | Shiga toxin inh | Pf growth 96h | Pf growth 48h
Cc1ccc(C(=O)Nc2nc3c(s2)CCCC3)o1 | 22 | 85 | 13µM* | 126%
Cc1c(C(=O)NCc2ccc(S(N)(=O)=O)cc2)oc2ccc(Cl)cc12 | -1 | 15 | 0% | 26%
CCc1cc(C(=O)N(Cc2ccccc2)c2c(N)n(CCOC)c(=O)[nH]c2=O)sc1C | nt | nt | 2% | ?
CC(C)(C)C(=O)CSc1nnc(Nc2ccccc2)s1 | 34* | 51 | -4% | 57%
COCCC(=O)Nc1ccc2c(c1)CN(C(=O)c1ccc(CSC)o1)CC2 | -3 | 2 | 13µM* | ?
c1ccc2c(c1)NC1(CCCCCC1)n1c-2nc2ccccc21 | 34* | 77* | nt | 117%
CN(C)C(CNC(=O)c1ccc(C(F)(F)F)cc1)c1ccco1 (stereo not drawn) | 17* | 17 | 35% | 17%
CCCn1c(=O)c(C(=O)OCC)c(O)c2cc(Br)ccc21 | -2 | -5 | ? | 3%
NS(=O)(=O)c1ccc(CCNC(=O)CNS(=O)(=O)c2cccc(Br)c2)cc1 | 14 | 9 | ? | 8%
Cc1ccccc1C(=O)Nc1ccccc1C(=O)N1CCC(C)CC1 | -6 | -5 | 43% | 25%
CSc1ccc(-c2nnn(Cc3ccc(Br)cc3)n2)cc1 | 36* | 45 | 17% | nt
NC(=O)COC(=O)CC12CC3CC(CC(Br)(C3)C1)C2 | 1 | -3 | 19% | -7%
CSc1ccc(S(=O)(=O)N2CCC(C(=O)Nc3ccccc3C(F)(F)F)CC2)cc1 | -3 | -15 | ? | -10%
O=C(O)[C@@H]1CCCN1 | nt | nt | -10% | -11%
CCc1ccccc1NC(=O)c1ccc(S(=O)(=O)N2CCCC2)cc1 | -7 | -7 | -12% | 9%
C#CCn1c(=NC(=O)CSCC(=O)N2CCOCC2)sc2ccccc21 | -2 | -3 | -21% | 19%
Fc1ccc(-c2csc(-c3ccccn3)n2)cc1F | 46* | 175* | 85% | 161%
O=C(NCc1cccnc1)c1cccc(S(=O)(=O)N2CCCCC2)c1 | -3 | 17 | 42% | -14%
O=C(N/N=C/c1ccc(F)cc1)c1cc(-c2ccc3c(c2)OCO3)n[nH]1 | 15 | 25 | 26% | 19%
O=C(N/N=C/c1cccs1)C(O)c1ccccc1 (stereo not drawn) | -1 | 20 | 25% | 19%
NC(=S)N/N=C\c1c(OCc2ccccc2Cl)ccc2ccccc12 | 8 | 1 | 42% | 10µM*
CCCc1ccc2oc(C(=O)NCCc3nc(C(=O)OCC)cs3)c(C)c2c1 | 32* | 50* | 15% | 135%
COc1ccc(/C(C)=N/NC(=O)c2cc(C)[nH]n2)c(OC)c1 | 10 | 24 | ? | -19%
O=C(NC1CCCCC1)N1CCN(c2ccc(Cl)cc2)CC1 | 6 | -9 | 1.9µM* | ?
Cc1ccc(S(=O)(=O)N/N=C\c2cccnc2)cc1 | 0 | 5 | ? | -28%
SMILES | Cycloheximide cs | Shiga toxin inh | Pf growth 96h | Pf growth 48h
CN1C(=O)C2(c3ccccc31)N(C)CC(c1ccccc1)C21SC(=S)N(Cc2ccco2)C1=O (stereo not drawn) | 1 | -8 | 15µM* | 1.3µM*
Cc1cc(C(=O)NCCc2ccc(S(N)(=O)=O)cc2)no1 | -8 | -18 | -26% | -10%
COC(=O)CSc1nnc(CNC(=O)c2cc(OC)cc(OC)c2)n1-c1ccc(F)cc1 | 3 | 19 | 20% | -8%
COc1ccccc1-n1c(CNc2ccc(F)cc2)nnc1SCC(=O)Nc1cc(C)on1 | -2 | 13 | -30% | 13µM*
COc1cc(C(=O)Oc2ccc3ccc(O)cc3c2)cc(OC)c1OC | 21* | 30 | 18% | 5%
Clc1ccc(CN2CCc3c([nH]c4ccccc34)C2)cc1Cl | -3 | -4 | ? | ?
Cc1ccc(NS(=O)(=O)c2ccc3c(c2)CC(=O)N3)cc1C | -2 | 1 | ? | 10%
O=C(Nc1nccs1)c1ccc(Cl)c([N+](=O)[O-])c1 | 43* | 43 | -4% | 9%
N=C1c2ccccc2CN1c1ccc(N2CCOCC2)c(S(=O)(=O)Nc2ccc(Cl)cc2)c1 | -2 | -19 | 9.3µM* | ?
COc1ccc(-c2cc(C(F)(F)F)nc(N3CCCCCC3)n2)cc1 | -2 | -8 | 16% | 2%
COc1nnc(-c2ccc(C)cc2)c2ccccc12 | -3 | -3 | ? | ?
O=C1N(c2ccccc2C(F)(F)F)O[C@]1(c1ccccc1)C1CCCCC1 | nt | nt | 1µM* | ?
O=C(CCNC(=O)c1ccccc1Cl)NCC(c1ccco1)N1CCCC1 (stereo not drawn) | nt | nt | -1% | -25%
CCOc1ccc2nc(SC3CC(=O)N(c4ccc(C)cc4)C3=O)sc2c1 (stereo not drawn) | 2 | -5 | -11% | 18%
Cc1[nH]nc2c1C(c1ccc(F)cc1)C(C#N)=C(N)O2 (stereo not drawn) | -7 | -16 | ? | 9%
Cc1[nH]n(-c2ccccc2)c(=O)c1/C=C1/C=c2ccccc2=N1 | 17* | 17 | 9% | -2%
O=C(Nc1nc2ccccc2[nH]1)c1cccc(S(=O)(=O)N2CCOCC2)c1 | 39* | 42* | 37% | 33%
COc1ccc(C(=O)NC(=S)NC(C)(C)C)cc1Br | 21* | 71* | 5.2µM* | ?
COc1ccc(-c2[nH]ncc2CN2CCCN(c3ccccc3)CC2)c(F)c1 | -2 | -3 | 2% | 3%
COCCn1nnnc1CN(Cc1cc2cc(OC)c(OC)cc2[nH]c1=O)C1CCCC1 | 8 | -10 | nt | 0%
Cc1cc(=O)n(C2CCS(=O)(=O)C2)[nH]1 (stereo not drawn) | -1 | -11 | 38% | 44%
CC(C)CC(=O)NC1(C(F)(F)F)C(=O)N(CC(C)C)C2=C1C(=O)CC(C)(C)C2 (stereo not drawn) | -3 | -1 | -2% | 1%
Cc1cc(C(=O)N/N=C/c2cccs2)n[nH]1 | 29* | 54* | 423% | 128%
CC(=O)c1cccc(CN(C)CC2CCCN(CCc3ccccc3C)C2)c1 (stereo not drawn) | -1 | -7 | -27% | ?
O=S(=O)(N/N=C/c1cn(Cc2ccccc2)c2ccccc12)c1ccccc1 | 15 | 51* | 2% | 10%
O=C(c1ccc(-c2ccccc2Cl)o1)N1CCN(S(=O)(=O)c2cccs2)CC1 | nt | nt | ? | 6%
COc1ccc(CCC(=O)NCC(c2ccco2)N2CCc3ccccc32)cc1 (stereo not drawn) | nt | nt | -21% | ?
Cc1c(C(=O)N/N=C/c2cccnc2)sc(N)c1C#N | 12* | 26 | ? | ?
Cc1ccc(S(=O)(=O)N(C)c2ccc(OCC(=O)N3CCCCC3)cc2)cc1 | -1 | -3 | ? | ?
COc1ccc(C(=O)NC(=S)Nc2cccc3cc(O)ccc23)cc1OC | 12 | -28 | 11% | -13%
